Compound activity as filed in PubChem BioAssay.
Bim-Mcl-1 – inhibitors of Bim peptide binding to Mcl-1, primary screen, biochemical, bead-based flow cytometry, multiplex. actives 0.1% (n = 190,000). AID 1009, 2008. inhibition, % at 10 µM. Induced myeloid leukemia cell differentiation protein Mcl-1 (Homo sapiens), Q07820. Bim peptide-Mcl-1 binding; in the data active means inhibition above about 40%;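 further: 0% = no compound tracer wells and 100% = peptide blocker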
Target sequence (Q07820 whole entry, looked up): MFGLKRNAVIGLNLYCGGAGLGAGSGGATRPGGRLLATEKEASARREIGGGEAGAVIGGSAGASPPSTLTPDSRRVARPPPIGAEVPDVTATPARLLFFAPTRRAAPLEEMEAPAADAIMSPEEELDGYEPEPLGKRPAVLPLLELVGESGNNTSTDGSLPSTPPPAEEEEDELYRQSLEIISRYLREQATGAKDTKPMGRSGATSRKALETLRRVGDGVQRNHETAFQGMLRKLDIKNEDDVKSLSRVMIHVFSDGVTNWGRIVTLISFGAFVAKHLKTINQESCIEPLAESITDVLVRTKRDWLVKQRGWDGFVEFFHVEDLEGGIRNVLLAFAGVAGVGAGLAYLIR
14-3-3 Bad PPI – inhibitors of 14-3-3 zeta/Bad binding, primary screen, biochemical, TR-FRET, bovine 14-3-3 zeta. TR-FRET 14-3-3zeta/Dy647-pBad peptide displacement, 1 h. actives 0.71% (n = 220,000). inhibition, % at 21.7 µM. AID 781, 2007. 14-3-3 protein zeta/delta (Bos taurus), P63103;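 active means inhibition above about 70%, limit read from the data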;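 further: 0% = full 14-3-3 plus peptide FRET controls and 100% = background without 14-3-3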
Target sequence (P63103 whole entry, looked up): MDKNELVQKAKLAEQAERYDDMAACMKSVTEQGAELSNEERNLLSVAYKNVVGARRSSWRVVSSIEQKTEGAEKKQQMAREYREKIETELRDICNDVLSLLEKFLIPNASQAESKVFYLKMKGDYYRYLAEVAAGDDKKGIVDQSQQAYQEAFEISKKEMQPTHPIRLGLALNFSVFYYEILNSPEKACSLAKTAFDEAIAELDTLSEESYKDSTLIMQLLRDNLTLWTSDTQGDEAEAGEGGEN
eIF4E 4G PPI – eIF4E–eIF4G protein interaction inhibitors, primary screen, biochemical, uHTS, TR-FRET, eIF4GI fragment | Eukaryotic translation initiation factor 4E (Mus musculus) + Eukaryotic translation … | TR-FRET eIF4E-eIF4GI(517-606) binding, 2 h | inhibition, % at 21.7 µM | actives 0.37% (n = 220,000) | AID 782, 2007;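 further: 0% = full FRET control wells and 100% = background wells lacking eIF4GI fragment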
NCF1 inh – p47phox/p22phox peptide binding inhibitors, primary screen, biochemical, uHTS, NADPH oxidase regulatory subunit. fluorescence polarization, 2 h. inhibition, % at 24.7 µM. actives 0.53% (n = 220,000);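 further: 0% = p47phox with labelled peptide and 100% = labelled peptide alone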
Mcl1 Noxa PPI – Mcl-1/Noxa binding inhibitors, primary screen, biochemical, TR-FRET, 1536-well; Induced myeloid leukemia cell differentiation protein Mcl-1 (Homo sapiens), Q07820; TR-FRET Mcl-1/Noxa peptide binding, 2 h; inhibition, % at 21.7 µM; actives 1.5% (n = 220,000); AID 1022, 2008;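 active means compounds that cut the protein-peptide binding signal by more than 50% relative to plate controls in a single-dose test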;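 further: His-tagged Mcl-1 with rhodamine Noxa BH3 peptide and terbium anti-His antibody; 0% = Mcl-1 plus Noxa peptide wells and 100% = peptide-only wells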
Mcl1 Bid PPI – Mcl-1/Bid binding inhibitors, primary screen, biochemical, TR-FRET, 1536-well. actives 0.97% (n = 220,000). Induced myeloid leukemia cell differentiation protein Mcl-1 (Homo sapiens), Q07820. AID 1021, 2008. inhibition, % at 21.7 µM. TR-FRET Mcl-1/Bid-Dy647 peptide binding;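 active means compounds that cut the binding signal by more than half at the single screening dose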;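 further: His-tagged Mcl-1 with europium anti-His antibody binding Bid BH3 peptide; 0% = Mcl-1 plus peptide wells and 100% = peptide-only wells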
* hit, by the source's call; . = not tested or not shown. Sampled rows, rich in hits. Any-hit rate of the full collection: about 3.4%.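 How the source made its calls, unless noted: active means inhibition above about 30% (limit read from the data); inactive means the rest.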

SMILES	Bim-Mcl-1	14-3-3 Bad PPI	eIF4E 4G PPI	NCF1 inh	Mcl1 Noxa PPI	Mcl1 Bid PPI
CCCCCCOc1ccc(CN2CCN(CC)CC2)cc1	-1	30	0	-6	40	43
CN1CN(c2cccc([N+](=O)[O-])c2)CN=C1N[N+](=O)[O-]	3	-8	-2	-15	7	-23
Cc1ccc(N2C(=O)/C(=C/c3ccc(CN(CCC#N)S(C)(=O)=O)o3)C(=O)NC2=S)cc1	0	8	9	-35	69*	-9
Cc1ccc(NC(=O)c2cc(-c3ccccc3)n(CCCN3CCOCC3)c2C)cc1	.	-1	10	-13	5	-16
O=C(O)c1cccc2c1NC(C(=O)O)C1CC(Sc3ccccc3[N+](=O)[O-])C(Cl)C21 (stereo not given)	0	29	26	27	94*	1
COc1ccc(N2C(=O)/C(=C/C=C/c3ccccc3[N+](=O)[O-])C(=O)NC2=S)cc1	-1	46	36*	-19	89*	83*
Cc1ccsc1-c1nc(CSCC(=O)N2CCC3(CC2)OCCO3)c(C)o1	-4	0	1	-14	-16	-24
COC(=O)C1=Nc2ccccc2/C1=C\c1c(O)n(-c2ccc(OC)cc2)c(=O)[nH]c1=O	1	27	3	-66	53*	-27
CCCC(=O)NC(Oc1ccc(Cl)cc1Cl)C(Cl)(Cl)Cl (stereo not given)	0	88*	11	-32	15	-2
Cc1ccc(S(=O)(=O)N2CN3CCN(C3)C2)cc1	-4	-4	5	-4	11	79*
Cc1ccc(N2C(=O)NC(=O)/C(=C\c3ccc([N+](=O)[O-])o3)C2=O)cc1	0	47	13	-97	70*	17
COc1ccc(N2C(=O)NC(=O)/C(=C/c3ccc([N+](=O)[O-])s3)C2=O)cc1	.	2	7	-109	51*	-11
O=C(c1ccc(Cl)cc1)C1CCCN(Cc2cccc3ncccc23)C1 (stereo not given)	-1	-15	-2	-9	7	-22
COc1ccc(OC)c(-n2c(O)c(/C=C3\C(C)=Nc4ccccc43)c(=O)[nH]c2=O)c1	.	-7	-2	-50	1	-73
CC(C)N1CCN(c2ccc(O)cc2)CC1	-6	-8	-7	7	54*	-67
COc1cccc(-n2c(/C=C/c3ccc(O)c(O)c3)nc3ccccc3c2=O)c1	-1	-2	3	-18	56*	-6
CN1C(=O)/C(=C/c2cccn2-c2ccc3ccccc3c2)C(=O)NC1=S	0	25	9	-47	2	-21
Clc1ccccc1CN1CCN(c2ccccc2)CC1	-4	83*	1	-1	23	6
CC(C)n1c(O)c(C2c3cc(Cl)ccc3Oc3[nH]c(=O)n(C(C)C)c(=O)c32)c(=O)[nH]c1=O (stereo not given)	.	-10	1	-7	38	-67
CC12CN3CCN(C1)CC(C)(C3)C2=NO	-3	.	.	-29	-12	-79
CCOC(=O)c1c(-n2c(C)cc(C=C3C(=O)NC(=S)NC3=O)c2C)sc2c1CCCC2	-5	-14	-12	-104	80*	38
O=c1[nH]c(=O)n(Cc2ccco2)c(O)c1/C=N/N1CCCCC1	-5	5	4	-61	19	-22
O=C(NCC(c1cccnc1)N1CCN(c2ccc(F)cc2)CC1)Oc1ccccc1 (stereo not given)	-17	-5	6	-16	17	-12
Cc1ccc(N2C(=O)NC(=O)/C(=C\c3cc(C)n(-c4sc5c(c4C#N)CCCC5)c3C)C2=O)cc1	-3	-9	5	-81	14	-20
COc1ccc(N2C(=O)NC(=O)/C(=C/c3ccc(N4CCOCC4)cc3)C2=O)cc1	-2	6	5	-9	14	-20
SMILES	Bim-Mcl-1	14-3-3 Bad PPI	eIF4E 4G PPI	NCF1 inh	Mcl1 Noxa PPI	Mcl1 Bid PPI
N=C1c2ccccc2CN1NC(=O)c1ccc(Br)cc1	-5	2	-5	-1	21	-6
CC(C)C1(C)N=C(c2ncccc2C(=O)O)NC1=O (stereo not given)	-1	14	6	4	2	85*
Cc1nc2cc(F)ccc2n1C1CCN(Cc2nnnn2CCc2ccccc2)CC1	0	80*	-7	-1	28	21
CCN1CCN(Cc2ccc(OC(F)(F)F)cc2)CC1	0	85*	0	-8	19	-7
Clc1ccc(N2CCN(Cc3ccccc3Cl)CC2)cc1	-3	68	-4	-9	0	25
O=C(c1ccc(Cl)cc1)C1CCCN(Cc2ccc3nonc3c2)C1 (stereo not given)	2	-5	6	48*	5	-8
CCOc1ccccc1N1C(=O)NC(=O)C(CCc2ccncc2)(CCc2ccncc2)C1=O	-7	16	0	-1	8	14
Cc1ccc(/C=C2\C(=O)NC(=S)N(c3ccccc3F)C2=O)s1	0	16	20	-15	93*	19
COc1cccc(N2CCN(Cc3cccc(Cl)c3)CC2)c1	-5	80*	-3	-2	20	-20
CCCc1nc2ccc(Br)cc2c(=O)n1-c1ccc([N+](=O)[O-])c(C(F)(F)F)c1	-1	3	-3	-24	0	-13
Nc1ccncc1Cl	-1	3	1	-1	13	-1
COCCNCCOc1ccc(C(C)(C)c2ccccc2)cc1	-2	35	-5	3	10	9
O=C1C=Cc2ccccc2C1=O	1	32	1	23	73*	7
CN1C(=O)N(C)C(=O)C2(Cc3cc([N+](=O)[O-])ccc3N(C)C2c2ccccc2)C1=O (stereo not given)	-6	-8	1	-20	7	-22
O=C1NC(=O)N(c2ccccc2)C(=O)/C1=C\c1ccccc1[N+](=O)[O-]	.	-1	2	-2	23	-64
Cc1c(C(c2ccc(Br)cc2)c2c(O)c3ccccc3oc2=O)c(=O)n(-c2ccccc2)n1C (stereo not given)	1	1	-2	53*	14	-22
Cc1ccc(S(=O)(=O)N2CC2(C)CCl)cc1 (stereo not given)	.	2	5	-6	-8	11
O=C1NC(=S)NC(=O)C1=Cc1cccn1-c1ccc(O)cc1	0	39	19	-23	76*	-38
